Measurements: PubChem BioAssay (NCATS)
Values joined by “and” are separate entries in the source; they are usually repeats but may differ in a detail not shown here. Equal entries are not always repeated. Records with an inconclusive call do not appear. Entries that show only a call come without a potency. Active and inactive are the calls of the source. The call rests on the fitted dose curve; in most records, active means well fitted inhibition curve with a large enough effect; inconclusive means small, poorly fitted or top-dose-only effect; inactive means no such curve, though single readings can be large or run the other way.
Potency means the concentration at half of the fitted maximal effect.

What follows are compounds tested against Cytochrome P450 2C9 (Homo sapiens) (UniProt P11712) (assay: qHTS Assay for Inhibitors and Substrates of Cytochrome P450 2C9 (AID 883; further: nearly all actives have a fitted effect of over 60% in size)). Conditions: recombinant CYP2C9, luciferin-H luminescence, 60 min; series mostly up to 11.4 µM.
Chain of Cytochrome P450 2C9 (Homo sapiens) (P11712 whole entry, looked up): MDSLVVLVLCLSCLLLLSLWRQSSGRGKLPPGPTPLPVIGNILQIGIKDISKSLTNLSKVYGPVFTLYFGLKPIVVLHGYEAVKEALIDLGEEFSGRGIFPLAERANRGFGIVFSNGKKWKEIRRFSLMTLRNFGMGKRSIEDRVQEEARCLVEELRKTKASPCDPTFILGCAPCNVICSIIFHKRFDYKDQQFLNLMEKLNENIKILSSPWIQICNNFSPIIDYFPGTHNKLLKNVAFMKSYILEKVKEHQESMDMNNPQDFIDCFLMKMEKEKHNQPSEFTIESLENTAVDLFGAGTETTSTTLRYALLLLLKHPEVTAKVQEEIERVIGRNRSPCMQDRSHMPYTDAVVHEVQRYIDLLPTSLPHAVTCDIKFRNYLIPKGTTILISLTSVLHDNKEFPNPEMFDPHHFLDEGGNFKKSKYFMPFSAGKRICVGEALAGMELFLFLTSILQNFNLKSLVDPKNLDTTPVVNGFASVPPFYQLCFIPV
Procedure, shortened: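 Luminescent read-out of deoxyluciferin hydroxylation, normalized to 57uM sulphaphenazole (AC100). Reaction: 10nM enzyme, 100uM Luciferin-H (equal to KM), 25mM KPO4, 10 min compound preincubation, then 60 min with NADPH regeneration, both at 37C.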
In the case of C=CCOC(=O)C(C(C)=O)C(NC(=O)OC)c1cccs1 (stereo unspecified), the Potency is reported as “inactive”. For CCCCOC(OCCCC)[C@H](O)CSc1ccc2ccccc2c1, the Potency was 2 µM (active). In the case of CCCCCCC#CC1C=CC(OC(=O)OCC)C(COC(=O)OCC)O1 (stereo unspecified), the Potency is reported as “inactive”. In the case of CC12C=C(/C=C/c3ccc(Br)cc3)C(C)(C1)C(c1ccc(Br)cc1)CC2=O (stereo unspecified), the Potency is reported as 2.51 µM (active). For COC(=O)N(/C=C/c1ccc(OC)cc1)CCc1ccc(OC)c(OC)c1, the Potency was 3.16 µM (active). With CCCCCCC(=O)Cc1cc(OC)c(OC)cc1/C=C(/C(C)=O)C(=O)OC the Potency was “inactive”. CC(=O)OCC1OC(C#CCCCc2ccccc2)C=CC1OC(C)=O (stereo unspecified) was tested, and the Potency was “inactive”. COc1ccc(/C=C/N(CCc2ccc(OC)c(OC)c2)C(C)=O)cc1 was tested, and the Potency was 3.16 µM (active). With COC(=O)NC(/C(C(=O)OC)=C(\C)NCc1ccccc1)c1ccc(F)cc1 (stereo unspecified) the Potency was 2.51 µM (active). For Cc1cc(C)cc(C#CC2C=CC(Oc3ccc(C4CCCC4)cc3)C(CO)O2)c1 (stereo unspecified), the Potency was “inactive”. For COC(=O)C1=C(C)N(Cc2ccccc2)C2=C(C(=O)c3ccccc3)C(c3ccccc3)[C@@](O)(C(=O)OC)C(=O)N2C1c1ccccc1 (stereo partly specified), the Potency was “inactive”. C=CCOC(=O)/C=C/NC(=O)/C=C/C=C/CCCCCCCC(C)O (stereo unspecified) was tested, and the Potency was 3.98 µM (active) and 2.51 µM (active). C=CCC1C=CC(Oc2ccc(OC)cc2)C(CO)O1 (stereo unspecified) was tested, and the Potency was “inactive”. COC(=O)C/C=C\[C@@H](C)[C@@H](/C=N\OC[C@@H]1O[C@H](c2ccccc2)C=C[C@@H]1Oc1ccc(OC)cc1)NS(=O)(=O)c1ccc(C)cc1 was tested, and the Potency was 1.26 µM (active). COc1ccc(/C=C/N(CCc2ccc(OC)c(OC)c2)C(=O)c2ccccn2)cc1 was tested, and the Potency was “inactive”. For C=C(C)C(O)/C=C/c1ccc(Br)cc1 (stereo unspecified), the Potency was 3.16 µM (active). With COC(=O)C1=C(C)N(Cc2ccccc2)C2=C3C(=O)N(C)C(=O)C3[C@@](O)(C(=O)OC)C(=O)N2C1c1ccccc1 (stereo partly specified) the Potency was “inactive”. With COC(=O)C1=C(C)N(Cc2ccccc2)C2=C3C(=O)OCCC3[C@@](O)(C(=O)OC)C(=O)N2C1c1ccccc1 (stereo partly specified) the Potency was “inactive”. With COC(=O)[C@@H]1CC[C@H](C)[C@@H](c2ccc(C)cc2)N1C(=O)c1ccc(/C=N\O[C@@H](C)c2cn([C@H](CO)Cc3ccccc3)nn2)cc1 the Potency was 3.16 µM (active) and 2.51 µM (active). For CC1CCC2C(=O)OC(COc3ccc(C(C)(C)C)cc3)CN2C1c1ccc(Br)cc1 (stereo unspecified), the Potency was “inactive”. In the case of C=COCC1CN2C(CCC(C)C2c2ccc(Br)cc2)C(=O)O1 (stereo unspecified), the Potency is reported as “inactive”. With CC12C=C(/C=C/C=C/c3ccccc3)C(C)(C1)C(/C=C/c1ccccc1)CC2=O (stereo unspecified) the Potency was 3.16 µM (active). Cc1ccc(S(=O)(=O)N[C@@H](CCc2ccccc2)CC(=O)C(C)(C)C)cc1 was tested, and the Potency was 3.98 µM (active). For CCOC(=O)OCC1OC(C#Cc2ccccc2)C=CC1Oc1cccc(N(C)C)c1 (stereo unspecified), the Potency was 2.51 µM (active). With COc1ccc(O[C@H]2C=C[C@@H](c3ccccc3)O[C@H]2COC(=O)CC/C(C)=N/OCC[C@@H]2C=C[C@H](OC(C)=O)[C@H](COC(C)=O)O2)cc1 the Potency was 3.98 µM (active). With COc1ccc(OC2C=CC(c3ccccc3)OC2CO)c(C(C)(C)C)c1 (stereo unspecified) the Potency was 3.16 µM (active). CC1CCC2C(=O)N3C(CCC(C)[C@@H]3c3cccc(N4CCOCC4)c3)C(=O)N2C1c1cccc(N2CCOCC2)c1 (stereo partly specified) was tested, and the Potency was “inactive”. COc1ccc(OC2C=CC(C#Cc3ccc(F)cc3F)OC2CO)cc1 (stereo unspecified) was tested, and the Potency was “inactive”. With CCOC(=O)OCC1OC(c2cc(C)cc(C)c2)C=CC1OC(=O)OCC (stereo unspecified) the Potency was “inactive”. In the case of C/C(CCC(=O)OC[C@@H]1O[C@H](C#Cc2ccccc2)C=C[C@@H]1Oc1ccc(C)cc1)=N/O[C@@H](C)c1cn([C@H](CO)Cc2ccccc2)nn1, the Potency is reported as 3.16 µM (active). For COc1ccc(OCC2CN3C(CCC(C)C3c3ccc(Br)cc3)C(=O)O2)cc1 (stereo unspecified), the Potency was “inactive”. For COc1ccc(/C=C/NC(=O)c2ccc(OC)cc2)cc1, the Potency was “inactive”. CC#CC(C)C(OCOC)C(CC(C)Cc1cc(Br)cc(OCc2ccccc2)c1OC)OC (stereo unspecified) was tested, and the Potency was “inactive”. With COc1ccc(O[C@H]2C=C[C@@H](c3ccccc3)O[C@H]2COC(=O)CC/C(C)=N\OC[C@@H](O)[C@H]2O[C@H]3OC(C)(C)O[C@H]3[C@@H]2O)cc1 the Potency was 1.58 µM (active). For Cc1cc(C)cc(/C=C/C2OCC(O)C2Oc2ccc(C3CCCC3)cc2)c1 (stereo unspecified), the Potency was “inactive”. With COc1ccc(O[C@H]2C=C[C@@H](c3ccccc3)O[C@H]2CO/N=C2/c3cc(OC)ccc3O[C@@H](c3cccc(OC)c3)[C@H]2O)cc1 the Potency was 3.16 µM (active).
